# Assay results as given in PubChem BioAssay AID1626 (SRMLSC, 2009).
# Screen size: about 220,000 compounds; about 2,000 (0.91%) were called active. Not shown: some 2% with an inconclusive outcome. No stated cut-off is given here; in the data, inconclusive means inhibition above about 80% without an active follow-up result; inactive means below that; test concentration not stated here. The list is a sample of the results. Measured potencies and affinities stand elsewhere.
# Test: M. tuberculosis H37Rv growth inhibitors, H37Rv strain (AID 1626);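 further: bacteria incubated seven days before Alamar blue readout; 0% = bacteria only wells and 100% = bacteria with antibiotic wells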
# Details: stronger effect = higher value, concentration not given here
row,SMILES,inhibition
1,O=C(COc1ccccc1Br)Nc1ccccc1C(F)(F)F,1.69% (inactive)
2,COc1ccc2[nH]c3c(NCCC4=CCCCC4)ncnc3c2c1,50.8% (inactive)
3,O=c1c2[nH]c3ccccc3c2ncn1CCC1=CCCCC1,-3.83% (inactive)
4,CCNC(=S)NNC(=S)NCc1ccccc1,-6.54% (inactive)
5,CCCNc1ccc(C(=O)OCC)cc1[N+](=O)[O-],-2.78% (inactive)
6,CCOC(=O)c1ccc(NC(C)=O)c([N+](=O)[O-])c1,-0.43% (inactive)
7,COc1cc(S(N)(=O)=O)c(OC)cc1N,-5.42% (inactive)
8,COC(=O)CCn1nc(-c2ccc(Cl)cc2)c2ccccc2c1=O,0.44% (inactive)
9,CCCNC(=O)C1CCN(S(=O)(=O)c2cccc3nonc23)CC1,3.34% (inactive)
10,O=C(NCc1cccs1)C(=O)NCC(c1ccco1)N1CCN(c2ccccc2F)CC1 (stereo not drawn),4.89% (inactive)
11,Cc1ccnc2nc(C(=O)Nc3nc(-c4ccccn4)cs3)nn12,-1.5% (inactive)
12,C[C@@H](C(=O)Nc1nc(-c2ccccn2)cs1)N1C(=O)C2CCCCC2C1=O (stereo partly drawn),1.46% (inactive)
13,CC1CC1C(=O)Nc1nc(-c2ccc(Cl)s2)cs1 (stereo not drawn),9.3% (inactive)
14,Cc1csc(NC(=O)C2CCCC2)n1,-11.7% (inactive)
15,CC1CC1C(=O)Nc1nc(-c2ccccc2)cs1 (stereo not drawn),-12.6% (inactive)
16,CC(=O)Nc1ccc(C(=O)Nc2nc(-c3ccccn3)cs2)cc1,0.25% (inactive)
17,O=C(/C=C\c1ccco1)Nc1nc(-c2ccccc2)cs1,9.29% (inactive)
18,O=C(/C=C/c1ccco1)Nc1nc(-c2ccccc2)cs1,9.68% (inactive)
19,O=C(NCc1ccc(F)cc1)C1CCCN(S(=O)(=O)c2cccc3nsnc23)C1 (stereo not drawn),-3.19% (inactive)
20,NC1=NC(=O)C(Cc2cc(Cl)ccc2Cl)S1 (stereo not drawn),-5.29% (inactive)
21,CCOC(=O)C1(C)NC(c2ccc(OC)c(OC)c2)C2C(=O)N(CC)C(=O)C21 (stereo not drawn),-0.15% (inactive)
22,O=C(O)c1ccc(S(=O)(=O)c2ccc(Sc3ccc(C(=O)O)c(C(=O)O)c3)cc2)cc1,-20.9% (inactive)
23,CCOC(=O)COc1ccc(S(=O)(=O)NCc2ccco2)cc1,10.1% (inactive)
24,Cc1cc(C(=O)N2CCOCC2)c(C)o1,-4.61% (inactive)
25,COCCOc1ccc(C(F)(F)F)cc1NC(=O)c1ccc(C)cc1,2.93% (inactive)
26,CCN1C(=O)CC(c2ccco2)Sc2ccccc21 (stereo not drawn),4.45% (inactive)
27,O=P(O)(O)C12CC3CC(CC(C3)C1)C2,1.57% (inactive)
28,O=C(/C=C/c1cccc([N+](=O)[O-])c1)NCCSCc1ccc(Cl)cc1,11.2% (inactive)
